# This is a sample that favours compounds with a hit; in the whole collection about 7.1% have one here.
# IL-1B inflam inh – blocks inflammasome-driven IL-1 beta release; THP-1 LPS/ATP IL-1B secretion, AlphaLISA, 16 h; stronger effect = lower value; activity change, % at 57.5 µM; 360,000 tested, 4.7% active; in the data active means activity change below about -50%; inconclusive means mostly about -30% to -49%; further: on the % scale 0 is the no-effect control and ±100 the full control effect
#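 Secreted IL-1B measured by AlphaLISA bead assay after 16 h compound exposure of THP-1 cells; compounds (final up to 57.5 uM) added 1 h before LPS (250 ng/mL) and ATP (1.25 mM) stimulation; lower signal means less secretion.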
# PINK1 expr mod – modulators of PINK1 expression | AID 624263 | PINK1 immunofluorescence, high-content cytometry, 24 h | 410,000 tested, 0.2% active | Potency, µM (doses to about 76.6 µM), without a hit: at the highest dose activation (PINK1 increase), usual class: activators; active means well fitted activation curve with a large enough effect; inconclusive means small, poorly fitted or top-dose-only effect; cell line not stated here; further: potency means the concentration at half of the fitted maximal effect; % of control where 0% means no effect; nearly all actives have a fitted effect of over 65% in size
#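 Stable cell line, 250 cells/well, 12 h attachment; compounds pinned at 5 concentrations, 24 h; CCCP control. Fixed with nuclear dye, primary antibodies 12 h at 10 degrees C, secondary plus cell stain; laser-scanning cytometer read.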
# SW480 rerep – DNA re-replication induction in SW480 cells. SW480 DNA re-replication, Hoechst DNA content imaging, 48 h. Potency, µM (titrated, usually from 46.1 µM), without a hit: top-dose re-replication activation, actives largely listed as activators. 340,000 tested, 1.8% active. AID 624297; further: potency means the concentration at half of the fitted maximal effect; % of control where 0% means no effect; nearly all actives have a fitted effect of over 55% in size
#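 Quantitative HTS format with DMSO vehicle controls; 48 hr drug incubation at 37 C, then 40 min Hoechst staining and scanning imager measurement at 405 nm excitation.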
# ATXN2 expr inh – ATXN2 expression inhibition; HEK-293 ATXN2-luciferase reporter, luminescence, 24 h; Potency, µM (series often up to 57 µM), inactives show top-dose activity change, negative = inhibition, actives largely listed as inhibitors; 360,000 tested, 0.72% active; AID 1745845; further: potency means the concentration at half of the fitted maximal effect; on the % scale 0 is the no-effect control and ±100 the full control effect; nearly all actives have a fitted effect of over 55% in size
#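 ATXN2-luciferase reporter cells (luciferase flanked by upstream and downstream ATXN2 gene portions) were treated 24 h at 37 °C with compounds at up to 57 uM. SteadyGlo luminescence gave expression; GF-AFC fluorescence gave viability.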
# S2 tox – viability counter-screen for ATXN expression inhibitors; S2 cells (HEK-293 line with an ATXN2-luciferase reporter) viability, CellTiter-Fluor protease fluorescence, 24 h; Potency, µM (titrated, usually from 56.7 µM), hits mostly cytotoxic; 400,000 tested, 0.49% active; AID 651635; further: potency means the concentration at half of the fitted maximal effect; nearly all actives have a fitted effect of over 40% in size
# MCF10A rerep – induces DNA re-replication in MCF 10a normal breast cells. MCF 10A DNA re-replication, Hoechst nuclear intensity, 48 h. Potency, µM (top dose mostly 46.1 µM), without a hit: at the highest dose activity, positive = re-replication, actives largely listed as activators. 350,000 tested, 2.9% active. AID 624296; further: potency means the concentration at half of the fitted maximal effect; % of control where 0% means no effect; nearly all actives have a fitted effect of over 50% in size
# * = called active by the depositor; i = inactive; ? = inconclusive; . = not tested or not shown; [ ] = dose if it differs, or a comment. Unless noted, the call rests on the fitted dose curve; in most records, active means well fitted curve in the direction sought with a large enough effect; inconclusive means small, poorly fitted or top-dose-only effect, or another doubt; inactive means no such curve, though single readings can be large; an effect the other way counts as inactive or inconclusive.
SMILES,IL-1B inflam inh,PINK1 expr mod,SW480 rerep,ATXN2 expr inh,S2 tox,MCF10A rerep
Cc1[nH]c2ccc(F)cc2c1CCN(Cc1ccncc1)C(=S)Nc1ccccc1,-70*,4%,1%,-28%,i,3%
COC/C=C/C1=CC(=O)C[C@H](c2ccc3c(c2)OCO3)C1,-96*,-1%,22%,-34%,i,?
CCN(CC)CCCNC(=O)c1cc(Nc2ccc(OC)cc2)nc2ccccc12,-60*,2%,?,-23%,i,?
CCN(CC)CCNC(=O)c1ccc(NC(=O)c2ccc3c(c2)CCC3)cc1,-13,0%,18µM*,.,i,15%
O=C(CCSc1ccccc1)Nc1ccc(S(=O)(=O)Nc2ncccn2)cc1,34,1%,12%,-16%,i,-4%
Cc1ccc(Cl)cc1N1CCN(C(=O)c2noc(C(C)C)c2[N+](=O)[O-])CC1,-81*,0%,?,-18%,i,12%
CCCn1c2ccccc2c2cnn(CC(=O)NCCc3cc(OC)ccc3OC)c(=O)c21,.,7%,.,-3%,?,.
CCCC(=O)Oc1c(S(=O)(=O)c2ccc(C)cc2)c(C)nn1C(C)(C)C,23,4%,1%,-24%,i,?
CCS(=O)(=O)CCSc1nc2ccccc2s1,0,-2%,-10%,6%,i,0%
CCCCCCCCCCCCCCCCCC(=O)[O][Al],.,.,.,.,i,.
N=c1c(C(=O)NCC2CCCO2)cc2c(=O)n3ccccc3nc2n1Cc1ccc(Cl)cc1 (centres undefined),-12,0%,0.58µM*,.,.,?
Cc1cc2c(=Cc3ccc(N(C)C)cc3)c3ccccc3n2[n+]1C,-2,?,?,10µM*,?,-7%
Cc1ccc(C(=O)Nc2ccc3oc(-c4ccc(C(C)(C)C)cc4)nc3c2)cc1,.,2%,.,8%,i,.
O=c1[nH]c(C2CCN(S(=O)(=O)Cc3ccccc3)CC2)nc2c1nnn2Cc1ccccc1Cl,24,0%,-9%,17%,i,-2%
Cc1cccc(N2CCN(C(=O)Cn3ncc4c3-c3cc(C)ccc3OC4)CC2C)c1 (centres undefined),.,1%,.,?,.,.
CCOC(=O)[C@]12CCCC=C1N(Cc1ccc(Cl)cc1Cl)C(=O)[C@H](CC(=O)NCCCCc1ccccc1)C2,0,2%,.,0%,?,.
CC(C)C(=O)N1CCN(c2ccccc2NC(=O)c2ccc([N+](=O)[O-])o2)CC1,-28,-1%,?,?,?,12%
O=C(O)c1ccc(NC2=C(Cl)C(=O)c3ccccc3C2=O)cc1,10,-1%,?,4.5µM*,10µM*,?
COc1ccc(-c2noc(C3CCCN(C(=O)c4ccc(F)cc4)C3)n2)cc1 (centres undefined),?,4%,5%,-26%,i,18%
CCOc1ccccc1NC(=O)c1cc(S(=O)(=O)N2CCOCC2)ccc1C,i,1%,-4%,-7%,i,12%
Cc1ccccc1-n1c(C)nnc1SC(C)C(=O)NCc1ccco1 (centres undefined),.,-1%,.,.,.,.
O=C(CN1C(=O)c2cccc3cccc1c23)N1CCN(c2ccc(F)cc2)CC1,14,17%,?,-32%,i,11µM*
CCOC(=O)c1cc(-c2ccccc2)n(CCC(=O)Nc2ccc(C(F)(F)F)cc2)c1C,.,40µM*,.,.,.,.
COc1ccc(C(=O)Nc2ccc(Cl)cc2C(=O)NCc2ccco2)cc1OC,-58*,-1%,-2%,-4%,i,?
Cc1ccc(N=Nc2ccc(O)c3ncccc23)cc1C,103,4%,?,-38%,?,8%
SMILES,IL-1B inflam inh,PINK1 expr mod,SW480 rerep,ATXN2 expr inh,S2 tox,MCF10A rerep
COc1ccc(Nc2cc(C)nc3c(C)cccc23)cc1OC,?,-1%,-1%,-13%,?,19%
CC1CCCC(NC(=O)CSc2ccc(F)cc2)C1C (centres undefined),-8,-1%,-19%,.,?,2%
Cc1cc(C)n2nc(C(=O)OCCOc3cccc(Br)c3)nc2n1,-6,0%,1%,4%,i,-1%
Cc1ccc(C(C)C)c(OCCNC(=O)c2cncc(Br)c2)c1,-8,3%,2%,-22%,i,?
C#CCOCCOCCOCCNc1nc(N2CCN(C(=O)CCCCCCCCCCNC(=O)[C@H](CCCCN)n3cc(CCO)nn3)CC2)nc(N2CCN(C(=O)CCCCCCCCCCNC(=O)[C@H](CCCCN)n3cc(CCO)nn3)CC2)n1,-55*,5%,17%,-8%,?,?
CCN(CC)CCNC(=O)c1ccc(NC(=O)c2cc(-c3ccco3)nc3ccccc23)cc1,-89*,-1%,?,?,?,?
COc1ccc(C(=O)Nc2ccc(O)c3c(=O)cc(-c4cccc(Cl)c4)oc23)cc1,49,11%,-2%,-19%,4.5µM*,?
CCN1CCN(C2=C(NS(=O)(=O)c3ccc(NC(C)=O)cc3)C(=O)c3ccccc3C2=O)CC1,43,-2%,-1%,.,?,?
COc1ccc(NC(=S)c2ccccc2)cc1,-82*,2%,5%,44%,?,-4%
Cc1cn(C2CCCO2)c(=O)nc1N (centres undefined),0,1%,-2%,-18%,i,-4%
Cc1nonc1NC(=O)CSc1nc2c(C)cccc2cc1C#N,9,45µM*,-4%,.,i,?
COc1ccc2ccccc2c1CNC(C)c1ccccc1 (centres undefined),-55*,7%,?,.,i,-16%
Cc1cc(Nc2cccc([N+](=O)[O-])c2)c2cccc(C)c2n1,-95*,5%,-6%,?,i,-1%
Cc1ccc(C)c(CN2C(=O)c3ccccc3S(=O)(=O)c3ccc(C(=O)N4CCCCC4)cc32)c1,.,0%,.,.,.,.
O=C1OC(c2ccc3ccccc3c2O)(c2ccc3ccccc3c2O)c2ccccc21,-51*,8%,?,?,.,?
CCn1c(SCC(=O)c2c[nH]c3ccccc23)nnc1-c1cccs1,35,13%,15µM*,-9%,i,?
COc1cccc(Cn2c(=O)n(-c3ccc(C)c(F)c3)c(=O)c3sc4ccccc4c32)c1,.,4%,.,3%,?,.

# Bioassay records as filed in PubChem.
